Read-out in assay [1]: UDP glucuronosyltransferase (UGT1A1), UGT1A1 (gene 54658)
The experiment in a line: LTEA_HepaRG_UGT1A1: Life Technologies and Expression Analysis (LTEA) Assay for UDP glucuronosyltransferase (UGT1A1) using HepaRG (AID 2283538; active means hit-call score of the fitted dose curve at least 0.9, where 1 is the maximum; inactive means score below 0.9). The settings on record: mRNA level, 48 h; actives raise or lower the signal. Put shortly:
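Differentiated human HepaRG cells in serum-free induction medium were exposed in duplicate for 48 h to eight half-log concentrations up to 100 uM in 0.5% DMSO. UGT1A1 mRNA was quantified by TaqMan qRT-PCR, normalized to ACTB, GAPDH and POLR2A, and fitted bidirectionally against DMSO.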

Read-out in assay [2]: UDP glucuronosyltransferase (UGT1A6), UGT1A6 (gene 54578)
Nature of the assay: LTEA_HepaRG_UGT1A6: Life Technologies and Expression Analysis (LTEA) Assay for UDP glucuronosyltransferase (UGT1A6) using HepaRG (AID 2283539; active means hit-call score of the fitted dose curve at least 0.9, where 1 is the maximum; inactive means score below 0.9). As to conditions: mRNA level, 48 h; actives raise or lower the signal. Put shortly: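 Measures mRNA change in HepaRG hepatic cells exposed 48 h to chemicals (eight-point, maximum 100 uM, 0.5% DMSO vehicle) in serum-free induction medium. Expression normalized to endogenous controls; DMSO served as negative control and baseline.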

Read-out in assay [3]: X-box binding protein 1 (XBP1), XBP1 (gene 7494)
The experiment in a line: LTEA_HepaRG_XBP1: Life Technologies and Expression Analysis (LTEA) Assay for X-box binding protein 1 (XBP1) using HepaRG (AID 2283540; active means hit-call score of the fitted dose curve at least 0.9, where 1 is the maximum; inactive means score below 0.9). The settings on record: mRNA level, 48 h; actives raise or lower the signal. A digest of the protocol: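 Eight concentrations (half-log, highest 100 uM, 0.5% DMSO) tested in duplicate on HepaRG cells over 48 h in serum-free induction medium; qRT-PCR of XBP1 normalised to ACTB, GAPDH, POLR2A.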

A short description of assay [4]: LTEA_HepaRG_LDH_cytotoxicity: Cytotoxicity Assessment in the Life Technologies and Expression Analysis (LTEA) Assay (AID 2283563).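 On AC50: LDH activity released into spent culture medium as a marker of cell death.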 Put shortly: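 Spent-medium LDH after 48 h chemical exposure of HepaRG cells in serum-free induction medium; eight concentrations, half-log dilutions from 100 uM, duplicate wells, fitted upward relative to 0.5% DMSO.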
Assay [5] in a line: ATG_XTT_Cytotoxicity: Cytotoxicity Assessment in the Attagene TRANS-FACTORIAL HepG2 Assay (AID 2283584).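 On AC50: XTT signal for cell number as viability in transfected HepG2 cells; cells exposed to compound for 24 h before reading; active means loss of viability signal versus DMSO baseline.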 A digest of the protocol:
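24 h chemical exposure of reporter-transfected HepG2; XTT signal loss vs DMSO indicates cytotoxicity.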

Assay [6] deals with Cellular tumor antigen p53 (Homo sapiens) (UniProt P04637). The experiment in a line: TOX21_p53_BLA_p2_ratio: Tox21 HCT-116 p53 Agonism Beta-lactamase Assay, Ratio, Phase 2 (AID 2283592). A digest of the protocol:
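Human colon HCT116 cells with an inducible p53 beta-lactamase reporter are exposed to test chemicals for 16 h at 37C. Reporter induction is read as the 460/530 nm emission ratio after CCF4-AM loading, normalized to DMSO.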

The nature of assay [7]: TOX21_p53_BLA_p3_viability: Viability Assessment in the Tox21 HCT-116 p53 Agonism Beta-lactamase Assay, Phase 3 (AID 2283593).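 Further: cells exposed to compound for 16 h before reading.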 A digest of the protocol: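 HCT116 cells, 4000/well, dosed 5 h after plating by pin transfer (217-fold dilution from DMSO stock) and incubated 16 h at 37C, 5% CO2. Viability read as ATP luminescence with CellTiter-Glo after 30 min at room temperature.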

Assay [8] addresses Cellular tumor antigen p53 (Homo sapiens) (UniProt P04637). The experiment in a line: TOX21_p53_BLA_p3_ratio: Tox21 HCT-116 p53 Agonism Beta-lactamase Assay, Ratio, Phase 3 (AID 2283596). Put shortly: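 HCT116 p53-bla cells (4000/well) given compound in DMSO (217-fold dilution) after 5 h, incubated 16 h at 37C. CCF4-AM substrate 2 h at room temperature; 460/530 nm emission ratio, gain fitted against DMSO.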

Assay [9] is described as follows: TOX21_p53_BLA_p5_viability: Viability Assessment in the Tox21 HCT-116 p53 Agonism Beta-lactamase Assay, Phase 5 (AID 2283600). Put shortly: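 Seeded cells (4000/well) settle 5 h before compound addition. Plates then incubate 16 h at 37C, receive FRET substrate for 2 h, and finally CellTiter-Glo, with luminescence measured after a 30 min room-temperature incubation.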

The nature of assay [10]: Tanguay_ZF_120hpf_MORT_legacy: (Legacy) Oregon State University Tanguay Lab 120 Hour Post-fertilization zebrafish Assay for Mortality (AID 2283633).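 On AC50: fitted as increase in binary mortality versus DMSO negative control.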 A digest of the protocol:
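Single dechorionated Tropical 5D embryos were held with test chemical (0.64% DMSO final) from 6 to 120 hpf at 28C under foil. Deaths at 24 or 120 hpf were recorded as binary calls, analysed for increase over DMSO controls.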

A short description of assay [11]: Tanguay_ZF_120hpf_EYE_legacy: (Legacy) Oregon State University Tanguay Lab 120 Hour Post-fertilization zebrafish Assay for Eye Malformation (AID 2283636).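 Further: binary presence or absence of eye malformation scored by brightfield in 120 hpf larvae.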 A digest of the protocol: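 Dechorionated Tropical 5D zebrafish embryos, one per well from 6 hpf, static exposure to 120 hpf at 28C, 0.64% DMSO. Eye malformation scored present/absent by brightfield; dead embryos not scored.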

Assay [12] is described as follows: Tanguay_ZF_120hpf_SNOU_legacy: (Legacy) Oregon State University Tanguay Lab 120 Hour Post-fertilization zebrafish Assay for Snout Malformation (AID 2283637). Put shortly:
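Dechorionated tropical 5D wild-type zebrafish embryos exposed statically from 6 to 120 hpf at 28C, one per well, in 0.64% DMSO. Snout malformation scored as present/absent by brightfield at 120 hpf; dead embryos not scored.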

Assay [13] can be described thus: Tanguay_ZF_120hpf_JAW_legacy: (Legacy) Oregon State University Tanguay Lab 120 Hour Post-fertilization zebrafish Assay for Jaw Malformation (AID 2283638).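 On AC50: active means more embryos with jaw malformation than DMSO controls.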 A digest of the protocol:
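Wild-type 5D embryos, chorion removed at 4 hpf, dosed singly from 6 hpf; 28C static, sealed, foil-covered, to 120 hpf. Endpoint: jaw defect yes/no (brightfield); mortality excludes scoring.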

Assay [14] can be described thus: Tanguay_ZF_120hpf_OTIC_legacy: (Legacy) Oregon State University Tanguay Lab 120 Hour Post-fertilization zebrafish Assay for Otic Vesicle Malformation (AID 2283639). A digest of the protocol:
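Tropical 5D wild-type zebrafish embryos were exposed statically in sealed, foil-covered plates at 28C until 120 hpf, with 0.64% (vol/vol) DMSO final. Otic vesicle malformation was scored present/absent by brightfield microscopy, with DMSO as baseline.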

Assay [15] can be described thus: TOX21_p53_BLA_p2_viability: Viability Assessment in the Tox21 HCT-116 p53 Agonism Beta-lactamase Assay, Phase 2 (AID 2283591).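 Further: compound exposure lasted 16 h at 37 °C; actives lower the ATP signal meaning cytotoxicity.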 Put shortly:
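HCT116 p53-bla cells, 4000/well, dosed after 5 h plating (217-fold dilution of DMSO stocks) and incubated 16 h at 37C. Viability taken as cellular ATP by CellTiter-Glo luminescence after 30 min RT; signal loss marks cytotoxicity.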

Assay [16] is described as follows: TOX21_p53_BLA_p4_viability: Viability Assessment in the Tox21 HCT-116 p53 Agonism Beta-lactamase Assay, Phase 4 (AID 2283597).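 Further: hits lower the luminescence signal meaning cytotoxicity.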 A digest of the protocol: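 Luminescent ATP readout (CellTiter-Glo, 30 min, room temperature) in the same wells as the p53 bla ratio. HCT116 cells were treated for 16 h at 37C with DMSO-dissolved compounds.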
Assay [17] addresses Cellular tumor antigen p53 (Homo sapiens) (UniProt P04637). The experiment in a line: TOX21_p53_BLA_p5_ratio: Tox21 HCT-116 p53 Agonism Beta-lactamase Assay, Ratio, Phase 5 (AID 2283599). Put shortly:
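HCT-116 p53-bla cells (4000/well) plated 5 h, dosed with compound (217-fold DMSO dilution) for 16 h at 37 C; CCF4-AM substrate 2 h at room temperature. Activity is the 460/530 nm emission ratio (405 nm excitation), fitted in gain-of-signal direction versus DMSO.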

Assay [18] shares this target. Nature of the assay: TOX21_p53_BLA_p4_ratio: Tox21 HCT-116 p53 Agonism Beta-lactamase Assay, Ratio, Phase 4 (AID 2283601). Put shortly:
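HCT-116 p53 beta-lactamase reporter cells (4000/well) preincubated 5 h, then compound (217-fold dilution of DMSO stock) for 16 h at 37C. CCF4-AM substrate added 2 h at room temperature; 460/530 nm emission ratio fitted upward versus DMSO.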

Assay [19] is described as follows: Tanguay_ZF_120hpf_YSE_legacy: (Legacy) Oregon State University Tanguay Lab 120 Hour Post-fertilization zebrafish Assay for Yolk Sac Edema (AID 2283634).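 On AC50: actives raise the incidence of yolk sac edema above the DMSO baseline.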 Put shortly: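 Single dechorionated embryos were held in sealed plates at 28C with test chemical (0.64% DMSO final) from 6 hpf until 120 hpf. Edema of the yolk sac was then recorded as a binary endpoint; non-mortality endpoints were skipped for dead embryos.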

Assay [20] in a line: Tanguay_ZF_120hpf_AXIS_legacy: (Legacy) Oregon State University Tanguay Lab 120 Hour Post-fertilization zebrafish Assay for Body Axis Malformation (AID 2283635).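 On AC50: potency for an increased fraction of larvae scored with body axis malformation.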 A digest of the protocol: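 Each dechorionated embryo was exposed alone from 6 hpf, with DMSO at 0.64% (vol/vol) and trimethyltin chloride 5 uM as positive control. Axis malformation was recorded at 120 hpf unless the embryo had died.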

Values joined by “and” are separate entries in the source; they are usually repeats but may differ in a detail not shown here. Equal entries are not always repeated. Results filed as inconclusive are left out. Some compounds were tested as several samples or in several runs, with calls that do not always agree. Active and inactive are the calls of the source. How the source made its calls, unless noted: active means hit-call score of the fitted dose curve at least 0.9, where 1 is the maximum; inconclusive means response in the unintended direction; inactive means score below 0.9.

Chain of Cellular tumor antigen p53 (Homo sapiens) (P04637 whole entry, looked up): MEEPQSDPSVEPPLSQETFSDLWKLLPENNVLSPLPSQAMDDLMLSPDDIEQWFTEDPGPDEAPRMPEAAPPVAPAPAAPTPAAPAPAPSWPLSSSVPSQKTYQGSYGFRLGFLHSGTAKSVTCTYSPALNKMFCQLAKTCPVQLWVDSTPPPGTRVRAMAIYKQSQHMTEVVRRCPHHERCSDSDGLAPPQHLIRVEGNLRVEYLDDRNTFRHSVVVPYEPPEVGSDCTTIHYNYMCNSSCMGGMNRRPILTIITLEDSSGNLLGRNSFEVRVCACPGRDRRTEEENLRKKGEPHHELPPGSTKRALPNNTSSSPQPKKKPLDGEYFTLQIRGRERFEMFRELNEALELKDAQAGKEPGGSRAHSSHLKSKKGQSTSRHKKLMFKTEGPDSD

With `CCCCCCCCCC[N+](C)(C)[O-]`, the compound was called inactive in [1], in [2], in assay [3], in [4], in assay [5] and in assay [6]. Also, the result in assay [7], in assay [8], in [9], in assay [10], in [11] and in [12] was inactive. For the same compound, the result in assay [13] and in assay [14] was inactive.

Take `CN(C)CCCN1c2ccccc2Sc2ccc(Cl)cc21`: the compound was called inactive in assay [1], in assay [2], in assay [3], in [6], in [7] and in assay [8]. The result in assay [17], in [18], in assay [19], in assay [11], in [12] and in assay [13] was inactive. Moreover, in assay [14], the compound was called inactive. For the same compound, the half-maximal activity concentration (AC50) in assay [4] is 38.4 µM (active); in assay [5] it was 43.2 µM (active); in assay [15], 73.4 µM (active); in [6] it was 6.66 µM (active); in [16], 36.8 µM (active) and 73.4 µM (active); in assay [9], 77.8 µM (active). In addition, the half-maximal activity concentration (AC50) is 20.6 µM (active) in [18] and 16.3 µM (active) in assay [10].

Regarding `O=C1O[C@H]([C@H](O)CO)C(O)=C1O`, the result in [1], in [2], in assay [3], in [4], in assay [5] and in assay [15] was inactive. The result in assay [6], in [7], in assay [8], in assay [16], in [17] and in [10] was inactive. Moreover, the outcome in assay [19], in assay [11] and in [13] was inactive.

For the compound `COC(=O)CCCC(=O)OC`, the compound was called inactive in assay [1], in [2], in assay [3], in assay [4], in assay [5] and in assay [15]. In addition, the result in [6], in assay [8], in [16], in [17], in [9] and in [10] was inactive. Moreover, the outcome in [19], in assay [20], in assay [11], in assay [12], in assay [13] and in assay [14] was inactive.

For `S=c1[nH]c2ccccc2s1`, the compound was classed as inactive in assay [1], in [2], in assay [3], in assay [4], in [5] and in assay [15]. Besides, the result in [6], in assay [7], in assay [8], in [16], in assay [17] and in assay [10] was inactive. For the same compound, the concentration at half-maximal activity (AC50) is 11.7 µM (active) in [19]; 36.7 µM (active) in assay [20]; 42.1 µM (active) in assay [11]; 40.7 µM (active) in [12]; 10.7 µM (active) in assay [13]; 11.2 µM (active) in assay [14].

For the compound `Cc1ccc(C(C)(C)C)c(O)c1`, the call in assay [1], in assay [2], in assay [3], in assay [4], in assay [5] and in assay [15] was inactive. Besides, the result in assay [6], in assay [7], in [8], in [17], in [9] and in assay [10] was inactive. The compound was classed as inactive in assay [12], in [13] and in [14]. Further, in assay [16], the concentration at half-maximal activity (AC50) was 43.2 µM (active).

Consider `COC(=O)CCC(=O)OC`, for which the outcome in assay [1], in assay [2], in assay [3], in assay [4], in assay [5] and in [6] was inactive. Besides, the compound was called inactive in assay [7], in [8], in [16], in assay [17], in assay [9] and in assay [10]. The result in assay [20], in assay [11], in assay [12], in [13] and in assay [14] was inactive.

The AC50 is the concentration at which the activity in the assay is half-maximal.

These data come from PubChem BioAssay (EPA / NIEHS).
